Reference: PubChem BioAssay (NCATS)
Inconclusive results are not listed. Active and inactive are the calls of the source. Unless noted, calls follow the shape of the dose curve; as a rule, active = well fitted cell-killing curve with a large enough effect; inconclusive = small, poorly fitted or top-dose-only effect, or effect the other way; inactive = no such curve, though single readings can be large or run the other way.

Tests used:
[1] = Quantitative High-Throughput drug screen in 47 multiple myeloma cell lines against the NCATS MIPE library collection: UTMC2_PLB cell viability assay (AID 1919868); settings: CellTiter-Glo ATP luminescence, 48 h; viability (% of DMSO control): at 45.8 µM (top of the series) unless noted; also: nearly all actives have a fitted effect of over 55% in size
How it was run: (§1)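 Myeloma cells (500/well) treated with MIPE 4.0 compounds for 48 h at 37 °C, 5% CO2. Viability read as ATP via CellTiter-Glo luminescence after 5 min at RT; DMSO-only wells = 100%, media-only = 0% viability.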

[2] = Quantitative High-Throughput drug screen in 47 multiple myeloma cell lines against the NCATS MIPE library collection: PE2_PLB cell viability assay (AID 1919869); also: nearly all actives have a fitted effect of over 35% in size
How it was run: as §1

[3] = Quantitative High-Throughput drug screen in 47 multiple myeloma cell lines against the NCATS MIPE library collection: PCM6_Riken cell viability assay (AID 1919870); also: nearly all actives have a fitted effect of over 30% in size
How it was run: as §1

[4] = Quantitative High-Throughput drug screen in 47 multiple myeloma cell lines against the NCATS MIPE library collection: RPMI8226_ATCC cell viability assay (AID 1919871); also: nearly all actives have a fitted effect of over 30% in size
How it was run: as §1

[5] = Quantitative High-Throughput drug screen in 47 multiple myeloma cell lines against the NCATS MIPE library collection: OPM2_DSMZ cell viability assay (AID 1919872); also: nearly all actives have a fitted effect of over 30% in size
How it was run: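 Luminescent ATP measurement with CellTiter-Glo gives viability, scaled between DMSO-only wells (100%) and media-only wells (0%). Cells, 500 per well, faced library compounds for 48 hours at 37C.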

[6] = Quantitative High-Throughput drug screen in 47 multiple myeloma cell lines against the NCATS MIPE library collection: KMS11_JCRBsus cell viability assay (AID 1919873); also: nearly all actives have a fitted effect of over 50% in size
How it was run: as §1

[7] = Quantitative High-Throughput drug screen in 47 multiple myeloma cell lines against the NCATS MIPE library collection: KMS28BM_JCRB cell viability assay (AID 1919874); also: nearly all actives have a fitted effect of over 35% in size
How it was run: as §1

[8] = qHTS drug screen for cell cycle checkpoint inhibitors in PARPi-resistant BRCA-mutant ovarian cancer cell lines. (AID 1963452; calls by dose curve); settings: PEO1/OlaR viability, CellTiter-Glo luminescence, 96 h; for Z-AUC: stronger effect = lower value
How it was run: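 PEO1, PEO4 and PEO1/OlaR ovarian cancer cells, 600 per well, exposed 96 h at 37C to a dilution series. Viability read by CellTiter-Glo luminescence, normalized to DMSO and empty wells; activity summarized as Z-AUC.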

[9] = qHTS for identification of novel therapeutic agents for treatment of microphthalmiaassociated transcription factor (MiT) renal cell carcinoma (RCC) (AID 1963991; calls by dose curve); settings: CellTiter-Glo, 48 h; for Potency: active = Z-AUC below -0.8 in all three lines; for z-score: stronger effect = lower value
How it was run: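 Viability of three TFE3-fusion renal carcinoma lines measured by CellTiter-Glo after 48 h treatment with each of 1912 compounds at 11 concentrations. Responses scaled between DMSO (100%) and empty wells (0%) before curve fitting.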

[10] = measured here: PEO1 parental Z-AUC
[11] = TFE3-RCC UOK109 viability, measured here: UOK109 Z-AUC
[12] = TFE3-RCC viability, measured here: UOK124 Z-AUC
[13] = TFE3-RCC viability, measured here: UOK145 Z-AUC
Potency is read from the fitted curve at half-maximal effect.

| SMILES | Potency [1] | Potency [2] | Potency [3] | Potency [4] | Potency [5] | Potency [6] | Potency [7] | Z-AUC [8] | Z-AUC [8, 10] | Z-AUC ([8]; measured here: PEO4 Z-AUC) | Potency ([9]; TFE3-RCC UOK109 viability) | z-score [9, 11] | z-score [9, 12] | z-score [9, 13] | Potency [8] |
| --- | --- | --- | --- | --- | --- | --- | --- | --- | --- | --- | --- | --- | --- | --- | --- |
| CC(C)C[C@H](NC(=O)CNC(=O)c1cc(Cl)ccc1Cl)B(O)O | 418 nM (active) | 41.8 nM (active) | 66.2 nM (active) | 166 nM (active) | 132 nM (active) | 52.6 nM (active) | 66.2 nM (active) | -0.869 (inactive) | -1.48 | -1.83 | 372 nM (active) | -1.3 | -1.47 | -2.81 | – |
| CC[C@@]1(O)C(=O)OCc2c1cc1n(c2=O)Cc2cc3cc(O)ccc3nc2-1 | 37.2 nM (active) | 264 nM (active) | 743 nM (active) | 8330 nM (active) | 3320 nM (active) | 1180 nM (active) | 209 nM (active) | – | -3.38 | -2.58 | 1480 nM (active) | -0.967 | -1.78 | -2.02 | 38.9 nM (active) |
| O=C(NC1CCNCC1)c1[nH]ncc1NC(=O)c1c(Cl)cccc1Cl | 662 nM (active) | 833 nM (active) | 166 nM (active) | 1050 nM (active) | 526 nM (active) | 332 nM (active) | 264 nM (active) | – | -1.49 | -1.05 | – | – | – | – | 977 nM (active) |
| CC(=O)Nc1nc(C)c(-c2ccc(Cl)c(S(=O)(=O)NCCO)c2)s1 | 526 nM (active) | 4690 nM (active) | 4690 nM (active) | 16600 nM (active) | 14800 nM (active) | 5260 nM (active) | 18700 nM (active) | -1.67 (inactive) | -0.921 | -1.08 | – | – | – | – | – |
| C[C@@]12O[C@@H](C[C@]1(O)CO)n1c3ccccc3c3c4c(c5c6ccccc6n2c5c31)CNC4=O | 118 nM (active) | 118 nM (active) | 526 nM (active) | 1320 nM (active) | 1480 nM (active) | 418 nM (active) | 833 nM (active) | -1.24 (inactive) | -0.538 | -0.928 | 5260 nM (active) | -1.64 | -0.853 | -1.26 | – |
| CC(C)c1cc(-c2n[nH]c(=O)n2-c2ccc3c(ccn3C)c2)c(O)cc1O | 52.6 nM (active) | 37.2 nM (active) | 23.5 nM (active) | 37.2 nM (active) | 41.8 nM (active) | 16.6 nM (active) | 41.8 nM (active) | -0.89 (inactive) | -1.07 | 0.105 | 74.3 nM (active) | -1.34 | -0.923 | -1.27 | – |
| CCC[C@H](NC(=O)C(C#N)=Cc1cccc(Br)n1)c1ccccc1 | 2090 nM (active) | 2090 nM (active) | 1050 nM (active) | 2960 nM (active) | 5260 nM (active) | – | 2640 nM (active) | – | – | – | – | – | – | – | – |
| c1nc2nc(Nc3ccc(N4CCOCC4)cc3)nc(NC3CCCCC3)c2[nH]1 | 2640 nM (active) | 3720 nM (active) | 5900 nM (active) | 11800 nM (active) | 11800 nM (active) | – | 4180 nM (active) | -0.117 (inactive) | 0.016 | -0.143 | – | – | – | – | – |
| C[C@@H](Oc1cc(-c2cnn(C3CCNCC3)c2)cnc1N)c1c(Cl)ccc(F)c1Cl | 2350 nM (active) | 6620 nM (active) | 14800 nM (active) | – | 18700 nM (active) | 2640 nM (active) | 8330 nM (active) | 0.111 (inactive) | -0.187 | -0.116 | – | – | – | – | – |
| CCOc1ccccc1OCCNC(C)Cc1ccc(OC)c(S(N)(=O)=O)c1 (stereo not given) | inactive | inactive | inactive | inactive | inactive | inactive | – | – | – | – | – | -0.0547 | 0.341 | 2.03 | – |
| Cc1ccc(-c2ncn(-c3ccc(Nc4nccc(-c5cccc(N6CCOCC6)c5)n4)cc3)n2)cn1 | 187 nM (active) | 372 nM (active) | 37.2 nM (active) | 132 nM (active) | 296 nM (active) | – | 74.3 nM (active) | -1.4 (inactive) | -2.09 | -1.65 | 264 nM (active) | -1.3 | -2.07 | -1.38 | – |
| CCCNC(=O)Nc1ccc(Oc2ncnc3cc(OC)c(OC)cc23)cc1Cl | inactive | inactive | inactive | 935 nM (active) | – | – | – | -0.498 (inactive) | -0.00236 | -0.53 | – | 0.0793 | -1.33 | -0.496 | – |
| CCCCc1nc2cc(C=CC(=O)NO)ccc2n1CCN(CC)CC | 264 nM (active) | 1660 nM (active) | 13.2 nM (active) | 1320 nM (active) | – | 372 nM (active) | 187 nM (active) | – | – | – | – | – | – | – | – |
| CCCn1c(=O)c2[nH]c(-c3cnn(Cc4cccc(C(F)(F)F)c4)c3)nc2n(CC)c1=O | inactive | inactive | inactive | 7430 nM (active) | – | inactive | inactive | 1.35 (inactive) | 1.45 | 1.33 | – | 0.85 | 0.351 | 0.744 | – |
